# This is part of a sample that, as a whole, favours compounds with a hit. Of some 83,000 tested, about 20% had one in any assay.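 Plates (96-well) were seeded with cells, treated with compound at one concentration, and incubated for 48 hours before percent growth was determined.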 Values without a mark were called inactive. Activity calls are given as the source filed them. How the source made its calls: active means growth percent below 10; inactive means the rest.
# Experiments:
# Experiment in all cases: NCI-60 one-dose screen, 48 h (100 = growth as untreated, 0 = no growth, -100 = all killed)
# Conditions in all cases: 10 µM
# [1] = test system: HCT-15 colon
# [2] = test system: SNB-75 CNS
# [3] = test system: SNB-19 CNS
# [4] = test system: U251 CNS
# [5] = test system: PC-3 prostate
# [6] = test system: SK-MEL-5 melanoma
# [7] = test system: UACC-62 melanoma
# [8] = test system: LOX IMVI melanoma
# [9] = test system: SK-MEL-28 melanoma
# [10] = test system: SK-MEL-2 melanoma
# [11] = test system: SN12C renal
# [12] = test system: UO-31 renal
# [13] = test system: TK-10 renal
# [14] = test system: ACHN renal
# [15] = test system: CAKI-1 renal
# [16] = test system: CCRF-CEM leukemia
# [17] = test system: MOLT-4 leukemia
# [18] = test system: A498 renal
# [19] = test system: HT29 colon
# [20] = test system: EKVX NSCLC
Structure (SMILES),growth [1],growth [2],growth [3],growth [4],growth [5],growth [6],growth [7],growth [8],growth [9],growth [10],growth [11],growth [12],growth [13],growth [14],growth [15],growth [16],growth [17],growth [18],growth [19] [%],growth [20]
C=CCOc1ccc2c(c1)CC[C@@H]1[C@@H]2CC[C@]2(C)C(=O)/C(=N/O)C[C@@H]12,41.6%,18.9%,69.5%,68.8%,42.1%,77.4%,93.5%,42.3%,106%,54.6%,39.3%,27.6%,9.46% (active),30.4%,10.7%,6.37% (active),-31.7% (active),,,
COc1ccc(OC)c([N+](=O)[O-])c1C=O,104%,85.8%,101%,105%,92.9%,96.1%,100%,83.4%,103%,136%,101%,-43.3% (active),154%,92.5%,72.2%,41.4%,66.8%,59.2%,,
C/C(=N\NC(=S)N1CCCC1)c1ccccn1,31%,39.2%,20.3%,4.05% (active),24.7%,4.15% (active),-35.9% (active),1.56% (active),24.3%,13.8%,14.3%,-3.72% (active),28.5%,15.5%,6.32% (active),0.145% (active),3.06% (active),-5.14% (active),,
CC1(C)CC(OCCCC[P+](c2ccccc2)(c2ccccc2)c2ccccc2)CC(C)(C)N1O,,-3.17% (active),3.91% (active),8.32% (active),-45.6% (active),-98.4% (active),-35.9% (active),-74.2% (active),-55.8% (active),-23.4% (active),4.65% (active),-18.8% (active),-21.1% (active),-8.25% (active),-25.7% (active),-37.1% (active),0.462% (active),-5.35% (active),10.6,3.22% (active)
O=C(Nc1cccc(C(F)(F)F)c1)C(Cl)Cl,94%,91.3%,99%,102%,95.1%,103%,105%,101%,104%,97.4%,105%,80.6%,108%,103%,105%,98.8%,98.4%,101%,,
O=C(O)CNS(=O)(=O)c1ccc(OCCOc2ccc(S(=O)(=O)NCC(=O)O)cc2)cc1,96%,97.2%,106%,99.9%,96.5%,97.4%,102%,96.8%,106%,98.5%,,85.7%,92.7%,102%,99.5%,112%,106%,96.4%,,102%
COc1cc(-c2n/c(=C\c3c(O)[nH]c4ccccc34)cc3c2=Nc2ccccc2-3)cc(OC)c1OC,14.3%,5.55% (active),37.7%,12.5%,30.2%,2.12% (active),40%,25.8%,42.8%,35.6%,34.3%,33.9%,57.9%,37.2%,29.5%,,-13.5% (active),-16.3% (active),,45.8%
CCOC(=O)c1sc(NC(=O)c2cc(OC)c(OC)c(OC)c2)nc1C,96.9%,98.5%,118%,106%,65.1%,95.6%,88.5%,97.3%,101%,30.8%,92.6%,75.7%,,105%,116%,88.3%,87.6%,88.8%,,99.8%
CN(C)CCCN(Cc1ccccc1O)C(=S)Nc1ccc(Cl)cc1,93%,79.5%,94.7%,101%,93.8%,91.3%,108%,98.4%,109%,112%,98.2%,78.8%,104%,95%,99.7%,109%,106%,77.5%,,
COc1cccc2c1C(=O)c1c(O)c3c(c(O)c1C2=O)C[C@@](O)(C(=O)COC(=O)c1cccnc1)C[C@@H]3OC1CC(N)C(O)C(C)O1 (stereo partly specified),32.9%,-75% (active),5.16% (active),-14.4% (active),-41.8% (active),-49.1% (active),-88.4% (active),,-13.8% (active),-71.1% (active),6.29% (active),-40.4% (active),-9.29% (active),-7.12% (active),-40.7% (active),0.652% (active),-24.8% (active),,,
CCN1CCOC1C(C)C (stereo unspecified),105%,99.8%,113%,102%,93.4%,106%,105%,102%,108%,95.3%,99.8%,79.5%,,102%,98.2%,103%,94.3%,98.8%,,107%
COc1cc(CSc2nc3ccc(Cl)cc3c(=O)n2Cc2ccccc2)cc(OC)c1OC,24.9%,-34.5% (active),61.1%,32.8%,55.1%,25.7%,16.2%,,43.7%,21.4%,38.6%,27.1%,73.6%,40.3%,26.7%,28.5%,29.4%,24%,,
COc1cccc(-c2nnc(COc3ccc(-c4nc5ccccc5[nH]4)cc3OC)o2)c1,78.3%,109%,98.1%,97%,97.7%,67.4%,95.1%,104%,98.1%,99.3%,85.9%,87.9%,132%,103%,98.7%,44.9%,71.5%,71.8%,,
O=C(c1ccccc1)C(Sc1ccccc1)c1ccccc1 (stereo unspecified),60.7%,101%,110%,79.4%,73%,108%,83.5%,74.5%,94.1%,62%,87.7%,,,34.5%,82.5%,89.9%,67%,92.1%,,106%
Cc1ccccc1[P+](Cc1ccccc1)(c1ccccc1)c1ccccc1,90.1%,6.56% (active),24.7%,12.1%,,-14% (active),0.358% (active),22.4%,27.3%,-23.1% (active),29.9%,67.8%,21.4%,75.6%,86.8%,19.3%,19.3%,37%,,
CCCOCC(O)CNCCN (stereo unspecified),98.2%,93.4%,102%,95.5%,83.4%,106%,101%,104%,110%,116%,92.8%,87.8%,102%,95.4%,92.5%,97.6%,115%,89%,,
NC1CCC(Nc2nc(NCc3ccc(-c4cccs4)nc3)c3ncn(C4CCCC4)c3n2)CC1 (stereo unspecified),0.306% (active),-63.5% (active),10.2%,3.21% (active),1.6% (active),-96.8% (active),-42.4% (active),-82.1% (active),-62.3% (active),-76.8% (active),,9.49% (active),5.89% (active),-3.38% (active),15.3%,-2.89% (active),-16.3% (active),-78.5% (active),,-17% (active)
